Only some compounds are listed: those with a hit (about 2.8% of all), similar ones and a draw of the others.
Pol beta inh: DNA polymerase beta (human) inhibition; P06746; Pol beta primer extension/strand displacement, fluorescence kinetic; Potency, µM (doses to about 114 µM), usual class: inhibitors; hit rate 1.3% among 340,000
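Human Pol beta at 10 nM; strand-displacement substrate 50 nM final. Compound exposure 15 min at room temperature before start, reaction 10 min at room temperature.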
POLI inh: DNA polymerase iota (human) inhibition | Q9UNA4 | Pol iota fluorescent replication assay, 10 min | Potency, µM (titrated, usually from 115 µM), most hits filed as inhibitors | hit rate 1% among 390,000 | AID 588590
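Pol iota at 10 nM preincubated 15 min with compounds at room temperature; reaction started with fluorescent substrate, 50 nM final. Fluorescence read kinetically at 0 and 10 min; buffer-only wells as negative control.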
POLK inh: blocks human DNA polymerase kappa activity | Q9UBT6 | Potency, µM (titrated, usually from 107 µM), usual class: inhibitors | purified Pol kappa, fluorescent DNA synthesis assay, 10 min | AID 588579 | hit rate 0.53% among 400,000
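Enzyme at 10 nM met test compounds for 15 min at room temperature. Substrate addition (50 nM final) began the reaction, which was monitored by fluorescence at 0 and 10 min.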
PI5P4Ka inh: PI5P4K alpha (human) kinase inhibition. PI5P4Kalpha enzyme, ADP-Glo luminescence, 60 min; active compounds read low. P48426. hit rate 1.2% among 330,000. max response, %; active = max response of -50% or lower; inconclusive = between -30% and -50%; inactive = -30% or higher; also: value at the top dose of about 77 µM
Target sequence (P48426 whole entry, looked up): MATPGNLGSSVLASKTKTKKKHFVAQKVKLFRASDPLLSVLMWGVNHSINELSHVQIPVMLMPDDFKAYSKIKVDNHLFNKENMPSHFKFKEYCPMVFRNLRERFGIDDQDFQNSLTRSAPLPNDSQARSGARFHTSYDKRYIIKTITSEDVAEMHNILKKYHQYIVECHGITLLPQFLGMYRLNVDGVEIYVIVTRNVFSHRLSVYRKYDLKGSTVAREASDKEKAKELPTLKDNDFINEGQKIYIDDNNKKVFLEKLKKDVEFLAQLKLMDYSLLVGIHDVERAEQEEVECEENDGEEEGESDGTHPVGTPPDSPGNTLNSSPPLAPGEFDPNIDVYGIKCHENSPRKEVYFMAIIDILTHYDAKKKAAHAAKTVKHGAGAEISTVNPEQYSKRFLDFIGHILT
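Human PI5P4Kalpha with substrate in 0.038 M HEPES pH 7.4, 0.28 mM EGTA, 0.1% CHAPS, 5% DMSO; reaction started with 5 microM ATP (final), 60 min at room temperature. ADP formed read by ADP-Glo luminescence.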
WRN inhibitor: inhibitors of human WRN helicase. WRN helicase unwinding, fluorescent forked duplex, kinetic. hit rate 0.46% among 360,000. Potency, µM (highest dose often 114 µM), usual class: inhibitors. Q14191; also: nearly all actives have a fitted effect of over 55% in size
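Kinetic red-fluorescence monitoring (525/598 nm) tracks WRN helicase activity after 100 nM fluorophore-quencher forked duplex and 2 mM ATP are added to 20 nM enzyme pretreated 15 min at room temperature with compound.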
Pol eta inh: inhibitors of human DNA polymerase eta; Q9Y253; recombinant Pol eta, fluorescent DNA replication assay; Potency, µM (top dose mostly 114 µM), hits mostly inhibitors; hit rate 1.2% among 390,000
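Fluorescent replication assay: 50 nM final substrate added after a 15 min room-temperature compound preincubation with 10 nM enzyme. Signal taken at 0 min and again at 10 min.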
Each line names hits and unclear results; the compound was inactive in the other large screens. Unless noted, calls follow the shape of the dose curve; as a rule, active = well fitted curve in the direction sought with a large enough effect; inconclusive = small, poorly fitted or top-dose-only effect, or another doubt; inactive = no such curve, though single readings can be large; an effect the other way counts as inactive or inconclusive.

O=C1C(Cl)=C(NS(=O)(=O)c2ccc([N+](=O)[O-])cc2)C(=O)c2ccccc21	POLI inh inconclusive, WRN inhibitor 79µM, Pol eta inh inconclusive
COC(=O)C1=C(C)N(CCCC(=O)O)C(=O)NC1c1ccc(Br)cc1 (stereo unspecified)	POLI inh inconclusive, PI5P4Ka inh -99
CCOC(=O)Cc1cc(=O)n2[nH]c(-c3ccc(C)cc3)cc2n1	Pol beta inh 22µM, POLI inh 79µM, Pol eta inh inconclusive (no result: PI5P4Ka inh)
COC(=O)c1cc2c(s1)-c1ccccc1OC2	none
O=c1c(N2CCc3ccccc3C2)csc2ccc(Br)cc12	none (no result: PI5P4Ka inh, WRN inhibitor)
O=C1NC(=O)/C(=C/c2cc3c(cc2Br)OCO3)S1	POLI inh inconclusive, PI5P4Ka inh inconclusive
COc1ccc(C(=O)OCC(=O)N2CCc3ccccc3C2)cc1OC	none (no result: Pol beta inh)
C[C@@H]1COc2cccc(N3CCSCC3)c2S(=O)(=O)N1	none (no result: Pol beta inh, POLI inh, POLK inh, Pol eta inh)
COc1cccc2cc(C(=O)NCc3ccco3)c(=Nc3ccc(C(=O)O)cc3)oc12	Pol eta inh 89.1µM (no result: PI5P4Ka inh)
C[C@@H]1CN([C@@H](C)CO)C(=O)CCCn2cc(nn2)CO[C@H]1CN(C)S(=O)(=O)c1ccc2ccccc2c1	none (no result: Pol beta inh, POLI inh, POLK inh)
COC(=O)C[C@H]1C=C[C@H](NS(=O)(=O)c2cn(C)cn2)[C@@H](CO)O1	none (no result: Pol beta inh, POLI inh, POLK inh, Pol eta inh)
COc1cc(C2CC(=O)c3c(O)cc(O)cc3O2)ccc1O (stereo unspecified)	Pol beta inh inconclusive
O=C1NC(=S)N/C1=C/c1ccc(-c2c(Br)cc([N+](=O)[O-])cc2Br)o1	Pol beta inh 8.9µM (no result: POLI inh, POLK inh, PI5P4Ka inh, WRN inhibitor, Pol eta inh)
Cc1cccc(NC(=O)c2ccc3nccnc3c2)c1C	none
COc1ccc([C@]23Cc4cc(OC)c(OC)cc4C(O2)c2c(cc(C)oc2=O)O3)cc1	none (no result: POLI inh, POLK inh, PI5P4Ka inh, WRN inhibitor, Pol eta inh)
Cc1n[nH]c(=S)n1/N=C/c1ccc(OCc2ccc(Cl)cc2Cl)cc1	none
O=C(O)/C(=C\c1ccc(Br)cc1)c1ccc(S(=O)(=O)N2CCCCC2)s1	Pol beta inh 28µM, POLI inh inconclusive, Pol eta inh inconclusive
COCc1cc(C)nc(N/N=C/c2ccc(-c3ccc(C(=O)O)c(Cl)c3)o2)c1C#N	Pol beta inh 22.4µM (no result: POLI inh, POLK inh, PI5P4Ka inh, WRN inhibitor, Pol eta inh)
O=C1/C(=C/c2ccco2)SC(=S)N1C1CCS(=O)(=O)C1 (stereo unspecified)	Pol beta inh 12.6µM, POLI inh inconclusive, POLK inh inconclusive, PI5P4Ka inh inconclusive
Cc1ccc([C@H]2C(C(=O)O)=CC[C@@H](c3cccc(Cl)c3)N2S(=O)(=O)c2ccc(C)cc2)cc1	none (no result: Pol beta inh)
COc1cc(/C=C2/SC(=S)NC2=O)ccc1OS(=O)(=O)c1ccc(C)cc1	Pol beta inh 35µM, POLI inh inconclusive, PI5P4Ka inh -85, WRN inhibitor inconclusive, Pol eta inh 28µM
COc1ccc(Nc2nc(Nc3ccc(OC)cc3OC)nc(N3CCOCC3)n2)c(OC)c1	none (no result: PI5P4Ka inh, WRN inhibitor)
CCOc1ccc(NC(=O)CSc2nnc(-c3ccc(C)cc3)c(-c3ccc(C)cc3)n2)cc1	none (no result: PI5P4Ka inh, WRN inhibitor)
COc1ccccc1-n1c(SCc2cc(=O)oc3cc(O)ccc23)nc2ccccc2c1=O	Pol beta inh inconclusive, POLI inh inconclusive, PI5P4Ka inh inconclusive, WRN inhibitor inconclusive, Pol eta inh 31.6µM
Cc1cccc(C(=O)OCC(=O)c2ccc(CC(=O)N3CCOCC3)s2)c1C	POLK inh 79µM, PI5P4Ka inh -60, WRN inhibitor inconclusive, Pol eta inh 10µM (no result: Pol beta inh)
CCOC(=O)CN1C(=N)N(c2nc(NC(C)C)nc(OC)n2)CC1=O	POLI inh 79.4µM
COC(=O)CSc1nc(-c2ccccc2)cc(-c2ccco2)c1C#N	Pol beta inh 28µM (no result: PI5P4Ka inh)
COc1ccc(N(C(=O)c2ccc(OC)c(OC)c2)S(=O)(=O)c2ccc(Cl)cc2)cc1	POLI inh 89µM, POLK inh 79µM (no result: PI5P4Ka inh, WRN inhibitor)
Nc1nc(SCc2ccc([N+](=O)[O-])cc2)c2ncn([C@@H]3O[C@H](CO)[C@H](O)[C@H]3O)c2n1	none (no result: POLK inh, PI5P4Ka inh, WRN inhibitor)
Nc1cccn2c(-c3ccc(Cl)c(Cl)c3)cnc12	POLI inh 13µM
O=C(CCN1C(=O)c2ccccc2C1=O)NCc1ccco1	POLI inh 50.1µM, Pol eta inh inconclusive (no result: PI5P4Ka inh)
O=c1c(O)c(-c2ccc(O)c(O)c2)oc2c(OC[C@@H]3O[C@@H](O)[C@@H](O)[C@H](O)[C@H]3O)c(O)cc(O)c12	POLK inh 0.316µM (no result: Pol beta inh, POLI inh, PI5P4Ka inh, WRN inhibitor, Pol eta inh)
COCCNC(=O)c1ccc2c(=O)n(CCc3ccccc3)c(SCC(=O)CC(=O)OC)nc2c1	none (no result: PI5P4Ka inh, WRN inhibitor)
CN1c2ccccc2C(C)(C)C12C=Nc1c(ccc3ccccc13)O2 (stereo unspecified)	POLI inh inconclusive, WRN inhibitor inconclusive
CC(=O)c1c(C)[nH]c(C(=O)COC(=O)c2ccc3c(=O)n4c(nc3c2)CCC4)c1C	none
Cc1sc2ccccc2[n+]1CCc1ccccc1	POLI inh inconclusive (no result: Pol beta inh, PI5P4Ka inh, WRN inhibitor, Pol eta inh)
O=C1C=CC(=Nc2ccc3c(c2)C(=O)c2ccccc2-3)O1	PI5P4Ka inh -58, Pol eta inh inconclusive (no result: Pol beta inh)
COc1cccc(-c2nn(C)c3sc(C(=O)NCc4ccc(C)o4)cc23)c1	none
Cc1ccc(NC(=O)CN(C)Cc2c(O)ccc3ccccc23)cc1	PI5P4Ka inh inconclusive, WRN inhibitor inconclusive
O=c1c(-c2ccc(Cl)cc2)coc2c(CN3CCCCC3)c(O)ccc12	POLI inh 32µM
Cc1c(C#N)c(O)[nH]c(=O)c1N=Nc1ccc(Cl)c(C(=O)O)c1	none
CCOC(=O)N1CCN(c2c(NCc3ccccc3Cl)c(=O)c2=O)CC1	none
Cc1cc2c(C)nc(N/N=C/c3ccc([N+](=O)[O-])cc3)nc2o1	POLI inh 35µM, Pol eta inh inconclusive
O=C(N/N=C/c1ccc([N+](=O)[O-])cc1)c1cccs1	Pol beta inh 32µM, POLI inh 71µM, POLK inh inconclusive, Pol eta inh inconclusive
COc1ccc(NS(=O)(=O)N2CCCCC2)cc1	none (no result: Pol beta inh)
Cc1ccc(OCCCCn2nnc3sc4c(c3c2=O)CCC(C)C4)cc1 (stereo unspecified)	Pol beta inh 25µM (no result: PI5P4Ka inh, WRN inhibitor, Pol eta inh)
CCCCc1cc(=O)oc2cc(C)cc(OC(C)C(=O)NC(Cc3c[nH]c4ccc(O)cc34)C(=O)O)c12 (stereo unspecified)	none
O=C(O)c1ccc2c(c1)S(=O)(=O)c1cc(N3CCN(c4ncccn4)CC3)ccc1C2=O	PI5P4Ka inh -56.9 (no result: Pol beta inh, POLI inh, POLK inh)

Screening results from PubChem.
